Among the data in PubChem BioAssay (NCI) are growth values, retold here.

The structures appear in SMILES notation. Values joined by “and” are separate entries in the source; they are usually repeats but may differ in a detail not shown here. Equal values may be shown once. This is part of a sample that, as a whole, favours compounds with a hit. Of some 83,000 tested, about 20% had one in any assay.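 The test compound was applied at a single concentration to cells in 96-well plates for 48 hours, and percent growth was recorded.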 Active and inactive are the calls of the source. Rule for the calls: active = growth percent below 10; inactive = the rest.

The experiment relates to MDA-MB-468 breast. The experiment in a line: NCI-60 one-dose screen, 48 h (100 = growth as untreated, 0 = no growth, -100 = all killed). Particulars: 10 µM unless noted.
In the case of `CC(=O)NC(O)C(Cl)Cl` (stereo not given), the growth is 106% (inactive).

As to `CS(=O)CC(=N\O)/C(CS(C)=O)=N\O` (stereo not given), the growth was 104% (inactive).

Regarding `Cc1ccccc1NC(=O)c1sc2nc3c(cc2c1N)CCCC3`, the growth was 11.8% (inactive).

On to `CCN(CC)CCSc1c2ccc(Cl)cc2nc2ccc(OC)cc12`, for which the growth was -17.5% (active).

As for `CCNC(=O)Nc1ccc(-c2nc3c(c(N4CCOC[C@@H]4C)n2)CCN(C2COC2)C3)cc1`, the growth was 13.5% (inactive) and -25.6% (active).

As for `CC/C(=C\c1ccc(OC)cc1)C(=O)c1ccc(OC)cc1`, the growth was 79.2% (inactive).

Consider `CCOc1ccc(/C=C/C(=O)c2ccccc2)cc1`, for which the growth was 68.2% (inactive).

In the case of `Nc1c(C(=O)c2ccccc2)nnc2ncnn12`, the growth was 99.7% (inactive).

As for `O=C(c1ccccc1)N1N=C(c2ccc(-n3ccc(C(F)(F)F)n3)c(F)c2)CC1c1ccc[nH]1` (stereo not given), the growth is 108% (inactive).

Take `COc1ccc(NC(=O)Cn2cc(CN3C(=O)c4ccc([N+](=O)[O-])cc4C3=O)nn2)cc1`: the growth is 110% (inactive).

Turning to `CN(C)c1ccc2nc3ccc(=[N+](C)C)cc-3sc2c1`, the growth was -31.5% (active) and -9.26% (active) and -4.98% (active).

With `Cc1nc2sc(C(=O)Nc3ccccc3)c(N)c2cc1C(=O)c1ccccc1`, the growth is 9.68% (active).

With `O=[N+]([O-])c1ccc(-c2noc(-c3cccs3)n2)cc1`, the growth was 56.6% (inactive).

With `COc1cccc(CCN2C(=O)CCC3=C2CCC3=O)c1`, the growth was 103% (inactive).

For the molecule `C#CCn1c2c(c3ccccc31)C[C@]1(C)[C@H]3CC[C@@H]4[C@@H]5C(=CCC[C@H]5C(=C)C)CC[C@@]4(C)[C@]3(C)CC[C@H]1C2(C)C`, the growth was 117% (inactive).

As to `Cn1cc(-c2nn3cc(-c4cccnc4)nc3s2)c2ccccc21`, the growth was -2.67% (active).

In the case of `O=C1Nc2cc(OC(F)(F)F)ccc2Oc2ccc(-c3ccnc(N4CCNCC4)c3)cc21`, the growth was -79.4% (active).

With `CCCCCCc1cc2cc(-c3csc(/C=C/c4ccccc4)n3)c(=O)oc2cc1O`, the growth was -21.1% (active).

Turning to `C#CC[C@@H]1C[C@]2(C)[C@H]3CC[C@@H]4[C@H]5[C@H](C(=C)C)CC[C@]5(C(=O)O)CC[C@@]4(C)[C@]3(C)CC[C@H]2C(C)(C)[C@H]1O`, the growth is -2.92% (active).

As to `CN1CCN(Cc2ccc(NC(=O)c3cncc(C#Cc4cnccc4C#N)c3)cc2C(F)(F)F)CC1`, the growth was 90.5% (inactive).

`CC(=O)C1=C(C)NC(SCc2nnc(-c3ccc(C)cc3)o2)=NC1c1ccc(F)cc1` (stereo not given): the growth was 93.4% (inactive).

Turning to `CC(C)CC1C(=O)N2CCC[C@H]2C2(O)O[C@](NC(=O)C3C=C4c5cccc6[nH]c(Br)c(c56)C[C@H]4N(C)C3)(C(C)C)C(=O)N12` (stereo not given in full), the growth is 20.3% (inactive).

Turning to `CCCCc1n(Cc2ccc3ccccc3n2)cc[n+]1Cc1ccc2ccccc2n1`, the growth is -30% (active).

As to `CN1CCN(c2ccc(C(=O)Nc3cccc(-c4cn(-c5ccc(S(N)(=O)=O)cc5)nn4)c3)cc2C(F)(F)F)CC1`, the growth was 68.9% (inactive).

As for `CCOC(=O)C/C(=N\Nc1cc(=O)[nH]c2ccc(Cl)cc12)C(=O)OCC`, the growth was 98.6% (inactive).

Turning to `COc1ccc(C(=O)C(CN(C)C)c2ccc(OC)cc2)cc1` (stereo not given), the growth is 14.2% (inactive).

`O=C(O)c1ccc(NC(=O)c2ccc(-c3cccc([N+](=O)[O-])c3)o2)cc1`: the growth was 99.8% (inactive).

With `Cc1cc(Cl)nc(N(CCNc2ccnc3cc(Cl)ccc23)Cc2ccccn2)n1`, the growth is 3.86% (active).

As for `Cc1ccc(C)n1-c1ccsc1C(=O)NNC(=O)C(Cl)Cl`, the growth is 103% (inactive).

Consider `CC(=O)OCC1O[C@@H](OC(C)=O)[C@@H](NC(=O)NS(=O)(=O)c2ccccc2)C(OC(C)=O)[C@@H]1OC(C)=O` (stereo not given in full), for which the growth is 107% (inactive).

With `COc1cc2c3c(cc4c5c(ccc4c3c1OC)OCO5)N(CCN(C)C)C2=O`, the growth was -48.8% (active).

In the case of `O=S=Nc1ccc([N+](=O)[O-])cc1`, the growth was 103% (inactive).

In the case of `CS(=O)(=O)c1ccc(-n2cc(/C=C/C(=O)c3ccc(NC(=O)CO[N+](=O)[O-])cc3)c(-c3ccc(Cl)cc3)n2)cc1`, the growth was 94.1% (inactive).

`CC(=O)n1c2ccccc2c2ccccc21`: the growth is 105% (inactive).

For the molecule `COc1ccc(C(=NNS(=O)(=O)c2ccc(C)cc2)c2ccccc2)cc1OC`, the growth is 103% (inactive).

As for `c1ccc(CNc2ccc3nc(CCC4CCCCC4)[nH]c3c2)cc1`, the growth is 43% (inactive).

On to `CCCc1nn2c(CCC(=O)c3nc4ccc([N+](=O)[O-])cc4[nH]3)nnc2s1`, for which the growth was 114% (inactive).

Consider `COc1ccc(NC2=C(Cl)C(=O)C(C)=C(C)C2=O)cc1OC`, for which the growth is -38.8% (active).

Turning to `O=C1C(Nc2ccc(Cl)cc2)=C(I)C(=O)c2ncccc21`, the growth is -72.3% (active).

For `O=C(c1ccccc1)N(C(=O)c1ccccc1)N1CCCC1`, the growth was 108% (inactive).
